Sampled rows, rich in hits. Any-hit rate of the full collection: about 7.5%.
FLuc counter: inhibits or activates purified firefly luciferase, miR-21 counter-screen | P08659 | purified FLuc, Km substrates, luminescence inhibition | Potency, µM (highest dose often 57.5 µM), for the others: at the highest dose activity change, negative = inhibition, hits mostly inhibitors | hit rate 6.9% among 360,000;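 note: plate controls were vehicle for no effect and reference inhibitor for full effect; nearly all actives have a fitted effect of over 55% in size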
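Purified P. pyralis luciferase (10nM final) with 10uM D-luciferin and 10uM ATP (Km levels) in 50mM Tris acetate pH 7.5, 10mM Mg acetate, 0.01% Tween-20, 0.05% BSA; qHTS 6-point titration, ~60 µM downward; luminescence read.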
SMN2 splice enh: SMN2 splice variant enhancement; HEK293 SMN2-luciferase splicing reporter, luminescence, 30-36 h; Potency, µM (highest dose often 46.1 µM), for the others: at the top dose activity change, positive = activation, usual class: activators; hit rate 2.8% among 210,000; AID 1458; note: % of control where 0% means no effect; nearly all actives have a fitted effect of over 55% in size
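HEK293 cells carry an SMN2 […]–luciferase reporter in which exon 7 inclusion puts luciferase in frame. Cells were plated 10-12 h before compound addition, then incubated 30-36 h at 37C. ONE-Glo luminescence was read; sodium butyrate at 4.5 mM final served as control.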
ELG1 genotox: genotoxicity induction in ELG1-luciferase HEK293T cells; HEK293T ELG1-luciferase reporter, luminescence, 16 h; Potency, µM (doses to about 46 µM), without a hit: at the highest dose activity change, positive = activation, hits mostly activators; hit rate 1.3% among 330,000; note: % of control where 0% means no effect; nearly all actives have a fitted effect of over 60% in size
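Quantitative HTS format in 1536-well plates. HEK293T ELG1-luciferase reporter cells receive test compound and are incubated 16 hr at 37 °C, 5% CO2; ONE-Glo added, 30 min room temperature, then luminescence read.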
NPC1 promoter act: NPC1 promoter activation; Potency, µM (doses to about 9.22 µM), for the others: at the top dose activation, hits mostly activators; hit rate 2.4% among 320,000; AID 485313; Huh7 NPC1 promoter luciferase reporter, 24 h; note: % of control where 0% means no effect; nearly all actives have a fitted effect of over 60% in size
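In 1536-well qHTS, Huh7 cells harboring an NPC1 promoter–luciferase construct received compound for 24 h; activation was quantified by luminescence following luciferase reagent addition.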
KinaseGlo FLuc: blocks Kinase-Glo luciferase, a counter-screen artifact; Potency, µM (highest dose often 38.3 µM), without a hit: at the highest dose activity change, negative = inhibition, hits mostly inhibitors; hit rate 0.28% among 200,000; AID 1379; Kinase-Glo luciferase, ATP luminescence, 8 min; note: % is set by controls: 0 for no effect and ±100 for the full control effect; nearly all actives have a fitted effect of over 60% in size
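Compound is pinned into ATP-containing buffer (10 uM ATP, imidazole pH 7.2, 7 mM MgCl2). Kinase-Glo luciferase reagent is then added. Light output is recorded following an 8-min room-temperature incubation.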
Rab9 promoter act: activates the Rab9 promoter; Huh7 Rab9 promoter-luciferase reporter, luminescence, 24 h; Potency, µM (series often up to 9.22 µM), without a hit: at the highest dose activation, negative = inhibition, actives largely listed as activators; hit rate 2.8% among 320,000; AID 485297; note: % of control where 0% means no effect; nearly all actives have a fitted effect of over 60% in size
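Luminescence from Amplite-detected luciferase (10 minutes, ambient) reports Rab9 promoter activation. Before that, stable Rab9-luciferase Huh7 cells (1500/well, reduced-serum OP-MEM I plus 10% FBS) were exposed to compound for 24 hours at 37C.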
* hit, by the source's call; ? = inconclusive; nt = not tested or not shown; [ ] = remark or other dose. Calls come from the whole dose curve; as a rule, active = well fitted curve in the direction sought with a large enough effect; inconclusive = small, poorly fitted or top-dose-only effect, or another doubt; inactive = no such curve, though single readings can be large; an effect the other way counts as inactive or inconclusive. Potency is the fitted concentration of half-maximal effect.

SMILES | FLuc counter | SMN2 splice enh | ELG1 genotox | NPC1 promoter act | KinaseGlo FLuc | Rab9 promoter act
CC(C)=CCC/C(C)=C/CNC(=O)C[C@H]1C[C@H](C(=O)N2CCCCC2)[C@@]2(CCc3ccccc3)c3[nH]c4cc(CCC(=O)N(C)C)ccc4c3CCN2C1=O | nt | nt | 6% | nt | nt | nt
CSc1ccc(NC(=O)NCc2ccccc2)cc1 | ? | nt | ? | 4.5µM* | nt | 4.5µM*
Cc1ccc(-n2nnc3c(SCC(=O)NCc4ccco4)ncnc32)cc1 | 13µM* | -7% | 1% | 0% | -3% | 12%
COc1ccc(OC)c(N/C(C)=C/C(=O)c2ccccc2)c1 | 0.85µM* | 188% | ? | 4µM* | -4% | 3.5µM*
Cc1cc(C(=O)CSc2nc3ccccc3[nH]2)c(C)n1C | 3.4µM* | 3.2µM* | ? | 0.4µM* | -1% | 0.45µM*
Cc1nc(N=Nc2ccc(O)cc2)n[nH]1 | 17µM* | nt | ? | 3.2µM* | nt | ?
O=C(O)c1sc2cc(C(F)(F)F)cnc2c1-c1cccs1 | 11µM* | 6% | -8% | 2% | 5% | -10%
CC(C)C[C@H](NC(=O)c1nc[nH]c1C(=O)NCc1ccc(CNC(=O)OC(C)(C)C)cc1)C(=O)OCc1ccccc1 | 2% | nt | -1% | -3% | nt | 1%
O=C(NCc1nc(-c2ccccc2)no1)c1ccc2c(c1)OCO2 | 1%[2.3 µM] | 5% | 0% | -2% | 6% | 2%
